High-throughput results deposited in PubChem BioAssay by National Center for Advancing Translational Sciences (NCATS).
HT1080 IDH1KD tx: HT-1080 IDH1 knockdown cell toxicity (counter line) | HT-1080 IDH1 knockdown viability, ATP luminescence, 48 h | Potency, µM (top dose mostly 46.1 µM), for the others: at the highest dose activity, negative = toxicity, usual class: cytotoxic | actives 2% (n = 360,000) | AID 686971;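 note: potency is the fitted concentration of half-maximal effect; 0% = DMSO wells and -100% = cell-free medium wells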
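IDH1KD HT-1080 cells, 750/well, RPMI + 5% FBS; compound pinned after 2 h settling; 48 h, 37 °C; CellTiter-Glo luminescence; % activity normalised to DMSO and no-cell wells; curves fitted, classed by r2 and efficacy.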
DT40 TDP1 CPT: DT40-hTDP1 cell growth loss with CPT. chicken DT40 Tdp1-/-;hTDP1 cells + 20 nM CPT, ATP luminescence, 48 h. Potency, µM (top dose mostly 46.2 µM), without a hit: top-dose activity change, negative = growth inhibition, most hits filed as inhibitors. actives 12% (n = 420,000); note: potency is the fitted concentration of half-maximal effect; nearly all actives have a fitted effect of over 55% in size
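Chicken DT40 Tdp1-/- cells stably complemented with human TDP1 were seeded at 400 cells/well in medium containing 20 nM camptothecin, exposed to pin-transferred compounds, and grown at 37 °C for at least 48 hr. Viability was read as ATP luminescence.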
TDP1 cell noCPT: qHTS for Inhibitors of human tyrosyl-DNA phosphodiesterase 1 (TDP1): qHTS in cells in absence of CPT. DT40 Tdp1-/- hTDP1 cells, no CPT, ATP luminescence, 48 h. Potency, µM (series often up to 46.2 µM), for the others: at the highest dose activity change, negative = growth inhibition, hits mostly inhibitors. actives 15% (n = 420,000); note: potency is the fitted concentration of half-maximal effect; nearly all actives have a fitted effect of over 55% in size
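Chicken DT40 Tdp1-/- cells complemented with human TDP1, screened without camptothecin (DMSO vehicle only), 400 cells/well. Compounds pin-transferred, cells incubated at 37 °C for at least 48 hr. Growth read as ATP-dependent luminescence (CellTiter-Glo, 30 min at RT).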
IL1B secr inh: blocks inflammasome-driven IL-1 beta release | AID 743279 | THP-1 LPS/ATP IL-1B secretion, AlphaLISA, 16 h; stronger effect = lower value | actives 4.7% (n = 360,000) | activity change, % at 57.5 µM; in the data active = activity change below about -50%; inconclusive = mostly about -30% to -49%
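THP-1 cells pretreated 1 hr with compounds (up to 57.5 uM final), then stimulated with LPS (250 ng/mL final) plus ATP (1.25 mM final); secreted IL-1B measured by AlphaLISA after 16 hr, decreased signal indicating inhibition.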
ELG1 repair inh: inhibitors of ELG1-dependent DNA repair in HEK293T cells. HEK293T ELG1-luciferase reporter, luminescence, 16 h; DNA damage induced by 5-fluorouridine. actives 2.3% (n = 330,000). Potency, µM (doses to about 46.1 µM), inactives show top-dose activity change, negative = inhibition, most hits filed as inhibitors; note: potency is the fitted concentration of half-maximal effect; nearly all actives have a fitted effect of over 55% in size
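Overnight (16 hr) co-exposure of 2,000 cells/well to 5-fluorouridine and compound at 37 °C preceded detection. Luciferase was quantified via ONE-Glo luminescence; loss of signal denotes inhibition.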
HT1080NT lethal: kills 2HG-producing HT-1080-NT fibrosarcoma cells | actives 1.6% (n = 360,000) | Potency, µM (highest dose often 46.1 µM), for the others: top-dose activity, negative = less viability, usual class: cytotoxic | HT-1080-NT fibrosarcoma viability, CellTiter-Glo ATP luminescence, 48 h;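 note: NT is the 2HG producing partner of a matched IDH1 knockdown line; potency is the fitted concentration of half-maximal effect; 0% = DMSO-treated cells and -100% = media-only wells without cells; nearly all actives have a fitted effect of over 55% in size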
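A 48-hour cytotoxicity screen used HT-1080-NT cells plated 2 hours before compound delivery. ATP-based CellTiter-Glo luminescence measured viability, normalized to DMSO and no-cell controls.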
The depositor's hits bear a star; ? = inconclusive; · = no result given. Only some compounds are listed: those with a hit (about 19% of all), similar ones and a draw of the others. Unless noted, calls come from the whole dose curve; as a rule, active = well fitted curve in the direction sought with a large enough effect; inconclusive = small, poorly fitted or top-dose-only effect, or another doubt; inactive = no such curve, though single readings can be large; an effect the other way counts as inactive or inconclusive. Unless noted, % is set by controls: 0 for no effect and ±100 for the full control effect.

SMILES | HT1080 IDH1KD tx | DT40 TDP1 CPT | TDP1 cell noCPT | IL1B secr inh | ELG1 repair inh | HT1080NT lethal
CCCCN(C(=O)CSc1nnnn1C)C1CCS(=O)(=O)C1 (stereo not drawn) | 6% | -7% | 12% | 11 | 29% | 9%
Cc1nc2c(OCCC3CCCCC3)cccn2c1N(C)C(=O)CCC1CCCC1 | ? | ? | 16µM* | -53* | · | ?
CCCc1ccc(C2C3=C(CC(C)(C)CC3=O)NC3=C2C(=O)c2ccccc23)cc1 (stereo not drawn) | ? | 21µM* | 16µM* | ? | -11% | ?
CCOC(=O)c1c(NC(=O)COc2ccc(Cl)cc2C)sc(C(C)=O)c1C | · | -16% | -29% | · | · | ·
O=[N+]([O-])c1cccc2ccc(/C=C/c3ccc(F)cc3)nc12 | ? | ? | ? | 6 | ? | -26%
